Laboratory results reported in PubChem BioAssay AID504339 (National Center for Advancing Translational Sciences (NCATS), 2011).
About 17,000 (4.4%) of roughly 390,000 compounds were called active. Roughly 8% stayed inconclusive and do not appear here. The list comes from a sample in which actives are over-represented; it also holds similar structures and randomly drawn compounds. A number with no mark means an inactive call. Calls follow the shape of the dose curve; as a rule, active = well fitted inhibition curve with a large enough effect; inconclusive = small, poorly fitted or top-dose-only effect; inactive = no such curve, though single readings can be large or run the other way.

Each compound was assayed against Lysine-specific demethylase 4A (Homo sapiens) (UniProt O75164) (assay: qHTS Assay for Inhibitors of JMJD2A-Tudor Domain). Settings: AlphaScreen JMJD2A-Tudor / H3K4me3 peptide binding; series mostly up to 114 µM; activity change, negative = inhibition: at the top concentration.
Chain of Lysine-specific demethylase 4A (Homo sapiens) (O75164 whole entry, looked up, the tested form may be a part): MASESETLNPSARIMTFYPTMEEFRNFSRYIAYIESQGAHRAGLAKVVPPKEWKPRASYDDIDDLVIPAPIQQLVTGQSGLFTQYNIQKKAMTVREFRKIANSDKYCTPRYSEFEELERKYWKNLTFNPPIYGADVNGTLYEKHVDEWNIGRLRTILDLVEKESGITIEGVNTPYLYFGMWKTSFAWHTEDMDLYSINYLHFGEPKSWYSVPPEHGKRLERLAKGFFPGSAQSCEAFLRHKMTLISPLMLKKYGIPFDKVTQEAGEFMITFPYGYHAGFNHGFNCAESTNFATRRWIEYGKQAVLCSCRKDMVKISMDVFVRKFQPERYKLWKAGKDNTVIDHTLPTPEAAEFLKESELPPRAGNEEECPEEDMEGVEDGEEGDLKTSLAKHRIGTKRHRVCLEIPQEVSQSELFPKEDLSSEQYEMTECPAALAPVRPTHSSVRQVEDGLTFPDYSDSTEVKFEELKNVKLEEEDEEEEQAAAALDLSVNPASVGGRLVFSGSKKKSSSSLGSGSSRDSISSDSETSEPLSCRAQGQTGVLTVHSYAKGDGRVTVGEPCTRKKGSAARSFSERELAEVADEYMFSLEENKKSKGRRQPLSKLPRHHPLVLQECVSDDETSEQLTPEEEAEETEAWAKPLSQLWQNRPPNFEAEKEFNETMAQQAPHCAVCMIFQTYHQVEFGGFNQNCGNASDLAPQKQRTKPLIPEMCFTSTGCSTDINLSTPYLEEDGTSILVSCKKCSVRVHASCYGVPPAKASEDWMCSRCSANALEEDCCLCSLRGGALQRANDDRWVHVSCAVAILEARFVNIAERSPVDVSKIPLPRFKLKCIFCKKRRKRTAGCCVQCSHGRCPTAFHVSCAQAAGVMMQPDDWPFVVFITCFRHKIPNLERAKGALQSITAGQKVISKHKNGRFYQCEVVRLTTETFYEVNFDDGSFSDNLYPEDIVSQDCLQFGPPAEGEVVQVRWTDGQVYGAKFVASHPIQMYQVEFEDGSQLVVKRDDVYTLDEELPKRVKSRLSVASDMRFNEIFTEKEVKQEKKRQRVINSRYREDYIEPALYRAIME
% is scaled to controls: 0 for no effect and ±100 for the full control effect; potency is read from the fitted curve at half-maximal effect.
Also: nearly all actives have a fitted effect of over 50% in size.

`COc1ccccc1-c1cc(C(=O)N2CCCCC2)no1` was tested. Which “activity change, negative = inhibition” value did it give?
The value was -6.94%.

For `Cc1cccc(CC(=O)Nc2cccc(-c3cn4cccnc4n3)c2)c1`, which “activity change, negative = inhibition” value is on record?
Its value is -21.6%.

How did the Potency turn out when `CCn1c(=S)[nH]c2cc(S(=O)(=O)N3CCOCC3)ccc21` was run?
Its Potency is 17.8 µM (active).

For `COC(=O)Cc1cc(=O)oc2c(C)c(O)ccc12`, which “activity change, negative = inhibition” value is on record?
The value was -6.41%.

How did the “activity change, negative = inhibition” value turn out when `Cc1ccc(C(=O)Nc2c(C(=O)NC(C)(C)C)oc3ccccc23)cc1` was run?
Its value is 6.8%.

Which “activity change, negative = inhibition” value does the source give for `CCN1CCC(N(Cc2ccc(F)cc2)C(=O)Nc2cc(C)ccc2C)CC1` here?
The value was -10.6%.

`NCC(=O)c1cccc2ccc[n+]([O-])c12` was tested. Which “activity change, negative = inhibition” value did it give?
Its value is -8.7%.

How did the Potency turn out when `COc1ccc(NC(=O)CN(C)C(=O)c2cc(-c3ccc(C)o3)nc3ccccc23)cc1` was run?
The Potency was 89.1 µM (active).

Which “activity change, negative = inhibition” value does the source give for `COc1ccccc1C(=O)N1CCN=C1SCc1cccnc1` here?
Its value is 0.331%.

How did the Potency turn out when `CCn1c(-c2ccncc2)n[nH]c1=S` was run?
Its Potency is 10 µM (active).

With `O=C(Cn1cnc2c(OCc3ccccc3)ncnc21)NCc1nc2ccccc2[nH]1` as the compound, how does the Potency read?
Its Potency is 56.2 µM (active).

`Cc1ccccc1CNC(=O)C1CCCN(S(=O)(=O)N(C)c2ccc(F)cc2)C1` (centres undefined) was tested. Which “activity change, negative = inhibition” value did it give?
Its value is 3.66%.

Which “activity change, negative = inhibition” value does the source give for `COc1ccc(CNC(=O)c2cc3c(-c4ccccc4F)nn(C)c3s2)c(OC)c1` here?
The value was -20.3%.

How did the “activity change, negative = inhibition” value turn out when `COc1ccc(S(=O)(=O)N2CCCC(C(=O)N3CCN(C)CC3)C2)cc1C` (centres undefined) was run?
Its value is -6.21%.

With `CCOC(=O)C1Sc2[nH]c(=O)sc2C(c2ccc(Cl)cc2)C1C(=O)OCC` (centres undefined) as the compound, how does the Potency read?
Its Potency is 50.1 µM (active).

How did the “activity change, negative = inhibition” value turn out when `COc1cccc(CNC(=O)c2ccc3c(c2)sc2nc(-c4cccc(OC)c4)cn23)c1` was run?
Its value is 0.987%.

How did the Potency turn out when `Cc1ccc(S(=O)(=O)N2CCCC(C(=O)N3CCN(C)CC3)C2)cc1` (centres undefined) was run?
Its Potency is 2.82 µM (active).

With `CCOC(=O)c1ccc(NC(=O)C2CC(=O)Nc3nc4ccccc4n32)cc1` (centres undefined) as the compound, how does the “activity change, negative = inhibition” value read?
Its value is -10.3%.

`CCn1c(COc2c(C)cccc2C)nnc1SCc1nc2ccccc2c(=O)[nH]1` was tested. Which “activity change, negative = inhibition” value did it give?
Its value is -14.1%.

`CCOC(=O)c1ccc(-c2ccc(/C=C(\C#N)C(=O)Nc3ccc(C)cc3)o2)cc1` was tested. Which “activity change, negative = inhibition” value did it give?
Its value is -26.2%.

`Brc1ccccc1CN1CCC(Cc2ccccc2)CC1` was tested. Which Potency did it give?
Its Potency is 0.794 µM (active).

How did the “activity change, negative = inhibition” value turn out when `COc1cc(F)c(S(=O)(=O)N2CCCN(S(=O)(=O)c3ccc(N)cc3)CC2)c(F)c1` was run?
Its value is -14.3%.

With `COc1ccc(OC)c(CCNC(=O)c2nn(C)c3c2CS(=O)(=O)c2ccccc2-3)c1` as the compound, how does the “activity change, negative = inhibition” value read?
Its value is -15.8%.

With `CCCSc1ncccc1C(=O)O` as the compound, how does the “activity change, negative = inhibition” value read?
The value was -11%.

With `CC1CCCC(N2CCN(C(=O)c3ccc(F)cc3)CC2)C1` (centres undefined) as the compound, how does the Potency read?
The Potency was 10 µM (active).

For `CCC(=O)N1CCc2cc(CNC(=O)Nc3ccccc3Cl)ccc21`, which “activity change, negative = inhibition” value is on record?
Its value is -14.4%.

Which Potency does the source give for `CCCCOc1ccc(N(CC(=O)NCC2CCCO2)C(=O)CCC(=O)Nc2cc(C)ccn2)cc1` (centres undefined) here?
The Potency was 70.8 µM (active).

With `CC[C@@H](C)[C@@H](C(=O)N1CCN(C(=O)OC(C)(C)C)CC1)n1cc(CCC(=O)O)nn1` as the compound, how does the “activity change, negative = inhibition” value read?
Its value is -14.1%.

For `CCc1cccc(CC)c1NC(=O)Cn1c(=O)c(-c2cc(C)ccc2NC(C)=O)nc2ccccc21`, which “activity change, negative = inhibition” value is on record?
The value was -16.2%.

Which “activity change, negative = inhibition” value does the source give for `COc1ccc(NC(=O)NC2CC3CCCC(C2)N3Cc2ccccc2)cc1` (centres undefined) here?
The value was -20.1%.

For `O=C(Cn1c(=O)n(-c2ccc(F)cc2)c(=O)c2sccc21)Nc1cccc(C(F)(F)F)c1`, which “activity change, negative = inhibition” value is on record?
Its value is -13.7%.

`Fc1ccc(Nc2nc(SCc3ccccc3Cl)nc3ccccc23)cc1` was tested. Which “activity change, negative = inhibition” value did it give?
The value was 8%.

Which “activity change, negative = inhibition” value does the source give for `Brc1ccccc1/C=N/Nc1nc2ccccc2o1` here?
Its value is -17.8%.

With `COC(=O)c1ccccc1NC(=O)c1ccc2c(=O)n3c(nc2c1)CCCCC3` as the compound, how does the “activity change, negative = inhibition” value read?
The value was 7.38%.

For `COc1ccc(C(=O)N/N=C(\C)CC(=O)Nc2ccc(Cl)cn2)cc1`, which “activity change, negative = inhibition” value is on record?
Its value is -13.5%.

How did the “activity change, negative = inhibition” value turn out when `Cc1ccc(C)c2sc(NC(=O)c3ccc(S(=O)(=O)N4CCCC4)cc3)nc12` was run?
Its value is -7.14%.

With `Cc1nc(SCC(=O)NC2CCCC2)[nH]c(=O)c1C` as the compound, how does the “activity change, negative = inhibition” value read?
Its value is -10.3%.

How did the “activity change, negative = inhibition” value turn out when `CC1CCC(NC(=O)CNC(=O)c2ccc3ccccc3c2)CC1` (centres undefined) was run?
Its value is -9.59%.

For `CCc1ccc(NC(=O)c2ccc(Cn3cc([N+](=O)[O-])cn3)cc2)cc1`, which “activity change, negative = inhibition” value is on record?
The value was -12.8%.

`CCN(CC)S(=O)(=O)c1nnc(NC(=O)COc2ccccc2Cl)s1` was tested. Which Potency did it give?
Its Potency is 31.6 µM (active).

`CCOc1ccc(CCNC(=O)c2ccc3c(c2)sc2nc(-c4ccc(F)cc4)cn23)cc1OCC` was tested. Which “activity change, negative = inhibition” value did it give?
The value was -11.3%.

For `O=c1c(NCc2cccs2)nccn1-c1ccccc1`, which “activity change, negative = inhibition” value is on record?
The value was -30.5%.

`COc1ccc(OC)c(-c2csc(NC(=O)C3=NNC(=O)CC3)n2)c1` was tested. Which “activity change, negative = inhibition” value did it give?
Its value is -29.6%.

For `Cc1cccc(N2CCN(C(=O)c3cc4c(=O)oc5ccccc5c4s3)CC2C)c1` (centres undefined), which “activity change, negative = inhibition” value is on record?
Its value is -25.3%.

How did the “activity change, negative = inhibition” value turn out when `CC(Cc1cccs1)N(Cc1ccc(Cl)cc1)C(=O)c1ccncc1` (centres undefined) was run?
Its value is -4.03%.

How did the “activity change, negative = inhibition” value turn out when `CCC(c1nnnn1C1CCCC1)N1CCN(C(=O)c2ccco2)CC1` (centres undefined) was run?
The value was -20.8%.

Which Potency does the source give for `N#Cc1nc(-c2ccc(OCc3ccccc3)cc2)oc1NCCCN1CCOCC1` here?
The Potency was 35.5 µM (active).

Which “activity change, negative = inhibition” value does the source give for `O=C(CN1C(=O)C2C3C=CC(C3)C2C1=O)NCCc1ccccc1Cl` (centres undefined) here?
The value was -6.94%.

`CC(CN1CCC(n2nccc2NC(=O)C2CCCC2)CC1)c1ccccc1` (centres undefined) was tested. Which “activity change, negative = inhibition” value did it give?
The value was -9.49%.

`CC(C)C12CN3CC(C(C)C)(CN(C1)C3c1ccc(OCc3ccccc3)cc1)C2=O` (centres undefined) was tested. Which “activity change, negative = inhibition” value did it give?
Its value is -19.2%.

For `Cc1cc(C)c(C=NNc2nc3c([nH]2)c(=O)n(C)c(=O)n3C)c(C)c1`, which “activity change, negative = inhibition” value is on record?
Its value is -17.9%.

`CN(C)c1ccc(C2N(C)C(=O)c3ccccc3N2C)cc1` (centres undefined) was tested. Which “activity change, negative = inhibition” value did it give?
Its value is -33.6%.

For `Cn1nnnc1SCC(=O)N1CCN(Cc2ccccc2)CC1`, which “activity change, negative = inhibition” value is on record?
The value was -0.746%.

With `CCOC(=O)c1cccc(NC(=O)c2ccc(F)cc2F)c1` as the compound, how does the “activity change, negative = inhibition” value read?
Its value is -3.6%.

With `COc1cc(Br)cc2cc(S(=O)(=O)c3ccccc3)c(=O)oc12` as the compound, how does the “activity change, negative = inhibition” value read?
Its value is -8.42%.

How did the “activity change, negative = inhibition” value turn out when `COc1ccc(NC(=O)N2CCCn3nc(C)cc32)cc1OC` was run?
Its value is -11%.

`CCOC(=O)c1ccc(NC(=O)CCS(=O)(=O)c2ccc(C)cc2)cc1` was tested. Which “activity change, negative = inhibition” value did it give?
Its value is -3.88%.

Which “activity change, negative = inhibition” value does the source give for `Cc1nc2ccc(S(=O)(=O)N(CC(=O)Nc3ccc(F)cc3)Cc3ccccc3)cc2s1` here?
The value was -6.33%.

With `Oc1c(CN2CCCC2)cc(COCc2ccccc2)c2cccnc12` as the compound, how does the Potency read?
The Potency was 25.1 µM (active).

`COc1ccc(-c2ccc(OC)c(C3C4C=CCC(C)C4C(=O)N3Cc3ccccc3)c2)cc1C` (centres undefined) was tested. Which “activity change, negative = inhibition” value did it give?
Its value is -22.1%.

With `COc1ccc(C(=O)NCCCN2CCOCC2)cc1Br` as the compound, how does the “activity change, negative = inhibition” value read?
The value was -4.92%.

`COc1cccc(C(=O)Nc2ccc(-c3cc(C(F)(F)F)nn3-c3ccccc3)cc2)c1` was tested. Which “activity change, negative = inhibition” value did it give?
Its value is 0%.

`CCC(=O)c1ccc(OCC(O)Cn2nc(C)c(C(C)=O)c2C)cc1` (centres undefined) was tested. Which “activity change, negative = inhibition” value did it give?
Its value is -28.5%.

With `Cc1ccc(C)c(N2CCN(c3ccc4cc(S(=O)(=O)N5CCC(C)CC5)ccc4n3)CC2)c1` as the compound, how does the “activity change, negative = inhibition” value read?
The value was 15.9%.
